This is an account of results in PubChem BioAssay (NCI).

About 83,000 compounds went through this panel and 20% of them were active in at least one assay; those are over-represented in the sample as a whole.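 Testing used 96-well plates and a 48-hour single-concentration exposure. Example: -40 means 40% of the starting cells died.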 The source made the active and inactive calls. The calls were made as follows: active = growth percent below 10; inactive = the rest.

The subject of the assay is MDA-MB-468 breast. Briefly: NCI-60 one-dose screen, 48 h (100 = growth as untreated, 0 = no growth, -100 = all killed). Conditions: 10 µM unless noted.
On to `C#CC[C@@H]1C[C@]2(C)[C@H]3CC[C@@H]4[C@H]5[C@H](C(=C)C)CC[C@]5(C(=O)O)CC[C@@]4(C)[C@]3(C)CC[C@H]2C(C)(C)[C@H]1O`, for which the growth was -2.92% (active).
Consider `CC1Cc2c(ncnc2-n2cnc3ccccc32)N(C)c2ccccc21` (stereo not given), for which the growth is 9.47% (active).
Take `CC(C)NS(=O)(=O)c1cccc(-c2ccc3c4c(n(CCCN(C)C)c(=O)c3c2)-c2ccccc2C4=O)c1`: the growth is 99.3% (inactive).
In the case of `CS(=O)(=O)Nc1cc(-c2ccc3ncnc(Nc4ccc(F)c(Cl)c4)c3c2)cnc1Cl`, the growth is -43.3% (active).
On to `COc1ccc(C(C(=O)O)c2ccc(OC)cc2)cc1`, for which the growth is 113% (inactive).
As to `CNS(=O)(=O)c1n[nH]nc1-c1cc(C(C)(C)C)c(O)c(C(C)(C)C)c1`, the growth was 92.2% (inactive).
In the case of `O=C(NC1CCCCC1)c1ccc(Cl)cc1`, the growth was 104% (inactive).
The result for `COc1ccc(-c2nn(-c3cccc(Cl)c3)cc2C2CC(c3ccccc3)=NN2C(C)=O)cc1` (stereo not given) reads 80.9% (inactive); that for `CC(=O)c1ccc(NC(=O)CSc2nnc(-c3cc(-c4ccc(C)cc4)nc4ccccc34)o2)cc1`, 95.4% (inactive); that for `CC(C)CN1CC(C(=O)Nc2ccc3c(c2)-c2ccccc2C3)CC1=O` (stereo not given), 60.5% [50 µM] (inactive).
As for `O=c1cc(-c2ccc3c(c2)OCCO3)oc2cc(Cl)ccc12`, the growth is 66.4% (inactive).
The result for `Cn1ncc2c(Nc3ccccc3Cl)nc(Cl)nc21` reads 97.1% (inactive).
With `COc1ccc(C2=Nc3c(N)nc(N)nc3NC(c3cccc(Nc4ccnc5cc(C(F)(F)F)ccc45)c3)C2)cc1` (stereo not given), the growth is 46.1% (inactive).
In the case of `c1ccc(CNc2ccc3nc(CCC4CCCCC4)[nH]c3c2)cc1`, the growth was 43% (inactive).
As to `Cc1ccc(NC(=O)c2[nH]c(SCCN(C)C)nc2-c2ccc(F)cc2)cc1C#Cc1cnc2cccnn12`, the growth was 83.1% (inactive).
In the case of `CN(Cc1cnc2nc(N)nc(N)c2n1)c1c(Cl)cc(C(=O)NC(CCC(=O)O)C(=O)O)cc1Cl` (stereo not given), the growth is 15.3% (inactive).
As to `CCCc1c(CC)c(=N)c2ccccc2n1C`, the growth was 58.7% (inactive).
For the compound `COc1ccc(-c2nc3ccccn3c2-c2nnc(-c3cc(OC)c(OC)c(OC)c3)o2)cc1`, the growth is 44.3% (inactive).
As to `COc1ccc(-c2nc(N/N=C/c3cccc(Br)c3)nc(N3CCOCC3)c2C#N)cc1`, the growth is 73.4% (inactive).
The result for `CC1=Nc2cnc(Nc3ccc(OCCN4CCCCC4)cc3)nc2Nc2ccccc21` reads 63.4% (inactive); that for `CCN(CC)CCOc1ccc2c(-c3ccccc3)c(-c3ccc(OC)cc3)c(=O)oc2c1`, 44.5% (inactive).
The result for `O=C(Nc1ccccc1)C(CCCCN1C(=O)c2ccccc2C1=O)N1C(=O)c2ccccc2C1=O` (stereo not given) reads 103% (inactive); that for `Cc1c2ncccc2nc2[nH]c3ccc(OCCN(C)C)cc3c12`, -34.7% (active).
In the case of `Cc1ccc(NC(=O)Nc2ccc(-c3cccnc3)cc2N2CCC(CO)CC2)cc1`, the growth is -16.6% (active).
For the compound `COc1ccc(/C(=N/O)c2cc(OC)c(OC)c(OC)c2)c(OC)c1N`, the growth is 27.8% (inactive).
In the case of `O=C1Nc2ccc(F)cc2/C1=C\c1c(-c2ccccc2)nc2ccccn12`, the growth is 35.6% (inactive).
Regarding `COc1ccc(-c2noc(N)c2-c2cc(OC)c3c(c2)OCO3)cc1`, the growth is 25.6% (inactive).
As to `O=C(Nc1ccc(Nc2ccncc2)cc1)c1ccc(Nc2ccnc3ccc([N+](=O)[O-])cc23)cc1`, the growth is 83.4% (inactive).
`O=C(Nc1cccc2[nH]c(C(F)(F)F)nc12)c1ccc(F)cc1`: the growth is 65.6% (inactive).
In the case of `Cn1cc(-c2csc(-c3cn(C)c4ccc(Br)cc34)n2)c2cnccc21`, the growth is -68.4% (active).
On to `CCOC(=O)C(Cc1ccc(OC)cc1)C(=O)OCC`, for which the growth was 55.3% (inactive).
Take `Oc1[nH]c2ccc(Cl)cc2c1/C=c1/ccc2c(c1)N=C(c1cccs1)N=2`: the growth was 55.2% (inactive).
Turning to `COc1cc([C@@H]2c3cc4c(cc3[C@H](SC(=N)N)[C@H]3COC(=O)[C@H]23)OCO4)cc(OC)c1OC`, the growth was -4.2% (active).
Take `Cc1sc(N=Nc2ccc(N(C)C)cc2)[n+]([O-])c1C`: the growth is 75.2% (inactive).
As to `Clc1ccc(-c2nnc(COc3ccccc3Cl)o2)cc1`, the growth was 93.7% (inactive).
The result for `CCOC(=O)C1=C(CSC(=S)N(C2CCCCC2)C2CCCCC2)N(C)C(=O)NC1c1ccccc1` (stereo not given) reads 47.3% (inactive); that for `O=C(Nc1ccc(-n2cc(-c3ccncc3)c(-c3ccc(Cl)c(O)c3)n2)cc1)c1cc(Cl)cc(Cl)c1`, 57.6% (inactive).
For the compound `C=C(C)[C@@H]1CC[C@]2(C(=O)N3CCN(C)CC3)CC[C@]3(C)[C@H](CC[C@@H]4[C@@]5(C)CC[C@H](OCCC#N)C(C)(C)[C@@H]5CC[C@]43C)[C@@H]12`, the growth was 69.4% (inactive).
Consider `CNC(=O)Nc1ccc(-c2ccc3ncnc(Nc4cccc(Cl)c4)c3c2)cc1`, for which the growth was -29.2% (active).
For the compound `O=C(Nc1ccc(OS(=O)(=O)c2ccccc2)cc1)C12CC3CC(CC(C3)C1)C2`, the growth is 40.5% (inactive).
